Data on three molecules can be found in the supplement of paper PMC12282887.

This experiment has as its system E. coli BW25113 marRABp lux reporter. Briefly: promoter activity interaction Z-score (Lux/OD deviation from empty-vector control); higher = stronger promoter induction by the compound. Here is the method: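 E. coli BW25113 (wild type or ΔmarA/ΔsoxS/Δrob) carrying pTU175 luxCDABE promoter reporters was grown in LB in 384-well plates at 37°C with each of 94 compounds at 4 two-fold concentrations, in biological duplicates. Luminescence and OD600 were read every 30 min for 12 h and integrated as AUC over 8 h (0-8 h WT, 1-9 h mutants). Lux AUC was divided by OD AUC; the interaction score is the residual of a Huber robust fit of each promoter against the empty-vector control, then Z-transformed per promoter.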

± gives the standard deviation of the averaged measurements.

`C[C@H]1c2cccc(O)c2C(=O)C2=C(O)[C@]3(O)C(=O)C(C(N)=O)=C(O)[C@@H](N(C)C)[C@@H]3[C@@H](O)[C@@H]21` [Doxycycline]: the “promoter activity interaction Z-score” value (0.064 µg/ml, genetic background: wild type) was determined as 0.973 ± 0.17; the “promoter activity interaction Z-score” value (0.064 µg/ml, genetic background: ΔmarA) worked out at 2.43 ± 0.098; the “promoter activity interaction Z-score” value (0.064 µg/ml, genetic background: Δrob) is 0.676 ± 0.28; the “promoter activity interaction Z-score” value (0.064 µg/ml, genetic background: ΔsoxS) worked out at 1.01 ± 0.13; the “promoter activity interaction Z-score” value (0.13 µg/ml, genetic background: wild type) was found to be 2.72 ± 0.47; the “promoter activity interaction Z-score” value (0.13 µg/ml, genetic background: ΔmarA) was 4.3 ± 0.47. The “promoter activity interaction Z-score” value by setting is: (0.13 µg/ml, genetic background: Δrob) 1.1 ± 0.25; (0.13 µg/ml, genetic background: ΔsoxS) 2.28 ± 0.13; (0.26 µg/ml, genetic background: wild type) 3.51 ± 0.065; (0.26 µg/ml, genetic background: ΔmarA) 2.23 ± 1.1; (0.26 µg/ml, genetic background: Δrob) 0.478 ± 0.55; (0.26 µg/ml, genetic background: ΔsoxS) 3.1 ± 0.92. The “promoter activity interaction Z-score” value (0.51 µg/ml, genetic background: wild type) turned out to be 0.833.

In the case of `CO[C@H]1/C=C/O[C@@]2(C)Oc3c(C)c(O)c4c(O)c(c(/C=N/N5CCN(C)CC5)c(O)c4c3C2=O)NC(=O)/C(C)=C\C=C\[C@H](C)[C@H](O)[C@@H](C)[C@@H](O)[C@@H](C)[C@H](OC(C)=O)[C@@H]1C` [Rifampicin], the “promoter activity interaction Z-score” value runs as follows: (1 µg/ml, genetic background: wild type) -0.547 ± 0.12; (1 µg/ml, genetic background: ΔmarA) -0.978 ± 0.48; (1 µg/ml, genetic background: Δrob) -0.432 ± 0.12; (1 µg/ml, genetic background: ΔsoxS) -0.415 ± 0.079; (2.1 µg/ml, genetic background: wild type) -0.461 ± 0.4; (2.1 µg/ml, genetic background: ΔmarA) -1.18 ± 0.22. For the same molecule, the “promoter activity interaction Z-score” value is, setting by setting: (2.1 µg/ml, genetic background: Δrob) -0.469 ± 0.39; (2.1 µg/ml, genetic background: ΔsoxS) -0.423 ± 0.032; (4.1 µg/ml, genetic background: wild type) -1.1 ± 0.31; (4.1 µg/ml, genetic background: ΔmarA) -1.23 ± 0.38; (4.1 µg/ml, genetic background: Δrob) -0.719 ± 0.14; (4.1 µg/ml, genetic background: ΔsoxS) -0.7557 ± 0.006.

With `O=c1c(O)c(-c2ccc(O)c(O)c2)oc2cc(O)cc(O)c12` [Quercetin], the “promoter activity interaction Z-score” value by setting is: (18.9 µg/ml, genetic background: wild type) 0.0379 ± 0.17; (18.9 µg/ml, genetic background: ΔmarA) -0.192 ± 0.25; (18.9 µg/ml, genetic background: Δrob) -0.164 ± 0.21; (18.9 µg/ml, genetic background: ΔsoxS) 0.203 ± 0.51; (37.8 µg/ml, genetic background: wild type) 0.341 ± 0.79; (37.8 µg/ml, genetic background: ΔmarA) 0.116 ± 0.59. For the same molecule, the “promoter activity interaction Z-score” value is, setting by setting: (37.8 µg/ml, genetic background: Δrob) 0.248 ± 0.078; (37.8 µg/ml, genetic background: ΔsoxS) 0.179 ± 0.43; (75.6 µg/ml, genetic background: wild type) 0.82 ± 0.64; (75.6 µg/ml, genetic background: ΔmarA) 0.9 ± 0.12; (75.6 µg/ml, genetic background: Δrob) -0.0348 ± 0.087; (75.6 µg/ml, genetic background: ΔsoxS) 0.129 ± 0.45. For the same molecule, the “promoter activity interaction Z-score” value by setting is: (151.1 µg/ml, genetic background: wild type) 1.13 ± 0.91; (151.1 µg/ml, genetic background: ΔmarA) 0.91 ± 0.61; (151.1 µg/ml, genetic background: Δrob) 0.867 ± 0.51; (151.1 µg/ml, genetic background: ΔsoxS) 0.0221 ± 0.045.
